Source: PubChem BioAssay AID1159580 (chemical genetic matrix, 2015)
Among all 5,500 compounds or so, about 2,000 (36%) were called active. Not shown: some 18% with an inconclusive outcome. This is one part of the list. A number with no mark means an inactive call. Cut-off read from the data, not from the text of the source: active = normalized growth mostly below about 0.91 (no sharp cut-off); inconclusive = no clear call, values can overlap the other calls; inactive = mostly above about 0.92.

Assay: chemical genetic growth profiling, strain panel (AID 1159580);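 note: tested at 20 µM; growth read once vehicle control cultures reached saturation at 30 °C; 1 = growth at the plate median or of vehicle wells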
Details: S. cerevisiae deletion strains, growth OD
[1] = locus YHR030C, strain SLT2, stronger effect = lower value
[2] = locus YJL095W, strain BCK1, stronger effect = lower value

O=c1c2ccccc2oc2ccc(O)cc12
normalized growth (locus YBR021W, strain FUR4, stronger effect = lower value): 1.13 | normalized growth (locus YBR229C, strain ROT2, stronger effect = lower value): 0.952 | normalized growth (locus YCL029C, strain bik1, stronger effect = lower value): 0.865 (active) | normalized growth (locus YDL035C, strain GPR1, stronger effect = lower value): 0.814 (active) | normalized growth (locus YDL074C, strain BRE1, stronger effect = lower value): 0.737 (active) | normalized growth (locus YDL101C, strain DUN1, stronger effect = lower value): 0.791 (active) | normalized growth (locus YDL134C, strain PPH21, stronger effect = lower value): 0.759 (active) | normalized growth (locus YDL185W, strain tfp1, stronger effect = lower value): 0.901 (active) | normalized growth (locus YDL192W, strain arf1, stronger effect = lower value): 0.864 (active) | normalized growth (locus YDR101C, strain arx1, stronger effect = lower value): 0.922 | normalized growth (locus YDR162C, strain NBP2, stronger effect = lower value): 0.368 (active) | normalized growth (locus YDR318W, strain mcm21, stronger effect = lower value): 0.896 (active) | normalized growth (locus YDR388W, stronger effect = lower value): 0.937 | normalized growth (locus YDR502C, strain sam2, stronger effect = lower value): 0.895 (active) | normalized growth (locus YEL061C, strain CIN8, stronger effect = lower value): 0.863 (active) | normalized growth (locus YER110C, stronger effect = lower value): 0.919 | normalized growth (locus YER155C, strain BEM2, stronger effect = lower value): 0.978 | normalized growth (locus YER167W, strain BCK2, stronger effect = lower value): 0.949 | normalized growth (locus YGL078C, strain dbp3, stronger effect = lower value): 0.962 | normalized growth (locus YGL086W, strain mad1, stronger effect = lower value): 0.854 (active) | normalized growth (locus YGL248W, strain PDE1, stronger effect = lower value): 0.811 (active) | normalized growth (locus YGR078C, strain PAC10, stronger effect = lower value): 0.736 (active) | normalized growth (locus YGR135W, strain pre9, stronger effect = lower value): 0.856 (active) | normalized growth (locus YGR252W, strain gcn5, stronger effect = lower value): 0.847 | normalized growth [1]: 0.738 (active) | normalized growth (locus YHR079C, strain IRE1 (second series), stronger effect = lower value): 0.961 | normalized growth (locus YHR094C, strain hxt1, stronger effect = lower value): 0.977 | normalized growth (locus YHR129C, strain ARP1, stronger effect = lower value): 0.889 (active) | normalized growth (locus YHR200W, strain rpn10, stronger effect = lower value): 0.956 | normalized growth (locus YIL066C, strain RNR3, stronger effect = lower value): 0.767 (active) | normalized growth (locus YIL073C, strain SPO22, stronger effect = lower value): 0.815 | normalized growth (locus YIL125W, strain kgd1, stronger effect = lower value): 0.962 | normalized growth (locus YIR030C, strain dcg1, stronger effect = lower value): 0.933 | normalized growth [2]: 0.516 (active) | normalized growth (locus YJL134W, strain LCB3, stronger effect = lower value): 0.941 | normalized growth (locus YJL168C, strain set2, stronger effect = lower value): 0.948 | normalized growth (locus YJL187C, strain SWE1 (second series), stronger effect = lower value): 0.828 (active) | normalized growth (locus YJR043C, strain POL32, stronger effect = lower value): 0.981 | normalized growth (locus YKL009W, strain mrt4, stronger effect = lower value): 0.939 | normalized growth (locus YKL068W, stronger effect = lower value): 1.01 | normalized growth (locus YKL085W, strain MDH1 (second series), stronger effect = lower value): 0.976 | normalized growth (locus YKL085W, strain MDH1, stronger effect = lower value): 0.976 | normalized growth (locus YKR001C, strain vps1, stronger effect = lower value): 0.509 (active) | normalized growth (locus YLR039C, strain RIC1, stronger effect = lower value): 0.49 (active) | normalized growth (locus YLR058C, strain SHM2, stronger effect = lower value): 0.886 (active) | normalized growth (locus YLR102C, strain apc9, stronger effect = lower value): 0.984 | normalized growth (locus YLR262C, strain YPT6, stronger effect = lower value): 0.461 (active) | normalized growth (locus YLR268W, strain sec22, stronger effect = lower value): 0.859 (active) | normalized growth (locus YLR330W, strain CHS5, stronger effect = lower value): 0.834 (active) | normalized growth (locus YLR342W, strain FKS1 (second series), stronger effect = lower value): 0.918 | normalized growth (locus YLR371W, strain rom2, stronger effect = lower value): 0.894 (active) | normalized growth (locus YLR418C, strain cdc73, stronger effect = lower value): 0.786 (active) | normalized growth (locus YML016C, strain PPZ1, stronger effect = lower value): 0.915 (active) | normalized growth (locus YML032C, strain rad52, stronger effect = lower value): 0.757 (active) | normalized growth (locus YML124C, strain tub3, stronger effect = lower value): 0.945 | normalized growth (locus YMR078C, strain ctf18, stronger effect = lower value): 0.938 | normalized growth (locus YMR223W, strain ubp8, stronger effect = lower value): 0.895 (active) | normalized growth (locus YMR263W, strain SAP30, stronger effect = lower value): 0.833 (active) | normalized growth (locus YMR307W, strain GAS1, stronger effect = lower value): 0.881 | normalized growth (locus YNL067W, strain RPL9B, stronger effect = lower value): 0.871 | normalized growth (locus YNL233W, strain BNI4, stronger effect = lower value): 0.782 (active) | normalized growth (locus YNL250W, strain rad50, stronger effect = lower value): 0.917 | normalized growth (locus YNL271C, strain bni1, stronger effect = lower value): 0.915 (active) | normalized growth (locus YNL298W, strain CLA4, stronger effect = lower value): 0.941 | normalized growth (locus YNL307C, strain MCK1, stronger effect = lower value): 0.63 (active) | normalized growth (locus YNL322C, strain KRE1, stronger effect = lower value): 0.948 | normalized growth (locus YNR052C, strain pop2, stronger effect = lower value): 0.871 (active) | normalized growth (locus YOL012C, strain htz1): 1.06 | normalized growth (locus YOL147C, strain pex11, stronger effect = lower value): 0.926 (active) | normalized growth (locus YOR061W, strain CKA2, stronger effect = lower value): 0.924 | normalized growth (locus YOR069W, strain VPS5, stronger effect = lower value): 0.919 (active) | normalized growth (locus YOR136W, strain idh2, stronger effect = lower value): 0.957 | normalized growth (locus YOR144C, strain elg1, stronger effect = lower value): 0.943 | normalized growth (locus YOR184W, strain ser1, stronger effect = lower value): 0.746 (active) | normalized growth (locus YOR316C, strain cot1, stronger effect = lower value): 0.967 | normalized growth (locus YPL055C, strain LGE1, stronger effect = lower value): 0.827 | normalized growth (locus YPL241C, strain CIN2, stronger effect = lower value): 0.941 | normalized growth (locus YPR119W, strain clb2, stronger effect = lower value): 0.949 | normalized growth (locus YPR141C, strain kar3, stronger effect = lower value): 0.965 | normalized growth (locus YPR163C, strain tif3, stronger effect = lower value): 0.772 (active) | normalized growth (locus YPR167C, strain met16, stronger effect = lower value): 0.934 | normalized growth (strain wtn01, stronger effect = lower value): 0.931

O=C(O)c1cc(=O)c2ccccc2o1
normalized growth (locus YAL021C, strain ccr4, stronger effect = lower value): 1.01 | normalized growth (locus YAL026C, strain drs2, stronger effect = lower value): 0.984 | normalized growth (locus YAL030W, strain snc1, stronger effect = lower value): 0.971 | normalized growth (locus YBL061C, strain skt5, stronger effect = lower value): 0.974 | normalized growth (locus YBR009C, strain hhf1, stronger effect = lower value): 0.989 | normalized growth (locus YBR023C, strain chs3, stronger effect = lower value): 0.982 | normalized growth (locus YBR171W, strain sec66, stronger effect = lower value): 0.965 | normalized growth (locus YBR231C, strain swc5, stronger effect = lower value): 0.982 | normalized growth (locus YBR279W, strain paf1, stronger effect = lower value): 0.981 | normalized growth (locus YCL011C, strain gbp2, stronger effect = lower value): 0.988 | normalized growth (locus YCL016C, strain dcc1, stronger effect = lower value): 0.995 | normalized growth (locus YCL061C, strain MRC1, stronger effect = lower value): 0.979 | normalized growth (locus YCL069W, strain vba3, stronger effect = lower value): 0.99 | normalized growth (locus YCR088W, strain abp1, stronger effect = lower value): 0.973 | normalized growth (locus YDL005C, strain med2, stronger effect = lower value): 0.967 | normalized growth (locus YDL040C, strain nat1, stronger effect = lower value): 0.98 | normalized growth (locus YDR001C, strain nth1, stronger effect = lower value): 0.972 | normalized growth (locus YDR069C, strain doa4, stronger effect = lower value): 0.966 | normalized growth (locus YDR137W, strain rgp1, stronger effect = lower value): 0.971 | normalized growth (locus YDR159W, strain sac3, stronger effect = lower value): 1 | normalized growth (locus YDR195W, strain ref2): 0.916 | normalized growth (locus YDR297W, strain sur2, stronger effect = lower value): 0.983 | normalized growth (locus YDR334W, strain swr1, stronger effect = lower value): 0.976 | normalized growth (locus YDR335W, strain msn5, stronger effect = lower value): 0.986 | normalized growth (locus YDR392W, strain spt3, stronger effect = lower value): 1.02 | normalized growth (locus YEL003W, strain gim4, stronger effect = lower value): 0.983 | normalized growth (locus YEL037C, strain rad23, stronger effect = lower value): 0.973 | normalized growth (locus YEL061C, strain CIN8 (second series), stronger effect = lower value): 0.97 | normalized growth (locus YER015W, strain faa2, stronger effect = lower value): 0.99 | normalized growth (locus YER016W, strain bim1, stronger effect = lower value): 0.984 | normalized growth (locus YER111C, strain swi4, stronger effect = lower value): 0.972 | normalized growth (locus YER155C, strain BEM2 (second series), stronger effect = lower value): 0.936 | normalized growth (locus YFR010W, strain ubp6, stronger effect = lower value): 0.976 | normalized growth (locus YGL167C, strain pmr1, stronger effect = lower value): 0.973 | normalized growth (locus YGL173C, strain kem1, stronger effect = lower value): 0.975 | normalized growth (locus YGL227W, strain vid30, stronger effect = lower value): 0.968 | normalized growth (locus YGL240W, strain doc1, stronger effect = lower value): 0.96 | normalized growth (locus YGL253W, strain hxk2, stronger effect = lower value): 0.992 | normalized growth (locus YHR013C, strain ard1, stronger effect = lower value): 0.978 | normalized growth (locus YHR027C, strain rpn1, stronger effect = lower value): 0.977 | normalized growth [1]: 1.03 | normalized growth (locus YHR079C, strain IRE1, stronger effect = lower value): 1.02 | normalized growth (locus YHR142W, strain chs7, stronger effect = lower value): 0.983 | normalized growth (locus YJL092W, strain hpr5, stronger effect = lower value): 0.98 | normalized growth (locus YJL095W, strain BCK1 (second series), stronger effect = lower value): 0.97 | normalized growth [2]: 1.03 | normalized growth (locus YJL115W, strain asf1, stronger effect = lower value): 0.979 | normalized growth (locus YJL129C, strain trk1, stronger effect = lower value): 0.95 | normalized growth (locus YJL154C, strain vps35, stronger effect = lower value): 0.952 | normalized growth (locus YJL164C, strain tpk1, stronger effect = lower value): 0.98 | normalized growth (locus YJL166W, strain qcr8, stronger effect = lower value): 0.97 | normalized growth (locus YJR066W, strain TOR1, stronger effect = lower value): 0.956 | normalized growth (locus YKL160W, strain elf1, stronger effect = lower value): 0.987 | normalized growth (locus YKR026C, strain gcn3, stronger effect = lower value): 0.971 | normalized growth (locus YKR091W, strain srl3, stronger effect = lower value): 0.972 | normalized growth (locus YLL001W, strain dnm1, stronger effect = lower value): 0.957 | normalized growth (locus YLL026W, stronger effect = lower value): 0.969 | normalized growth (locus YLL041C, strain sdh2, stronger effect = lower value): 0.972 | normalized growth (locus YLR027C, strain aat2, stronger effect = lower value): 0.979 | normalized growth (locus YLR113W, strain HOG1, stronger effect = lower value): 1.05 | normalized growth (locus YLR221C, strain rsa3, stronger effect = lower value): 1 | normalized growth (locus YLR258W, strain gsy2, stronger effect = lower value): 0.985 | normalized growth (locus YLR262C, strain YPT6 (second series), stronger effect = lower value): 0.986 | normalized growth (locus YLR320W, strain mms22, stronger effect = lower value): 0.991 | normalized growth (locus YLR342W, strain FKS1, stronger effect = lower value): 0.983 | normalized growth (locus YLR357W, strain rsc2, stronger effect = lower value): 0.975 | normalized growth (locus YLR370C, strain arc18, stronger effect = lower value): 0.974 | normalized growth (locus YLR384C, strain iki3, stronger effect = lower value): 0.976 | normalized growth (locus YML120C, strain ndi1, stronger effect = lower value): 0.958 | normalized growth (locus YMR058W, strain fet3, stronger effect = lower value): 0.984 | normalized growth (locus YMR125W, strain sto1, stronger effect = lower value): 0.95 | normalized growth (locus YMR129W, stronger effect = lower value): 0.981 | normalized growth (locus YMR205C, strain PFK2, stronger effect = lower value): 0.969 | normalized growth (locus YMR231W, strain pep5, stronger effect = lower value): 0.949 | normalized growth (locus YNL071W, strain lat1, stronger effect = lower value): 0.988 | normalized growth (locus YNL183C, strain NPR1, stronger effect = lower value): 0.949 | normalized growth (locus YNL209W, strain ssb2, stronger effect = lower value): 1.03 | normalized growth (locus YNL248C, strain rpa49, stronger effect = lower value): 0.968 | normalized growth (locus YNL322C, strain KRE1 (second series), stronger effect = lower value): 0.953 | normalized growth (locus YNR049C, strain mso1, stronger effect = lower value): 0.982 | normalized growth (locus YOR001W, strain rrp6, stronger effect = lower value): 0.983 | normalized growth (locus YOR070C, strain gyp1, stronger effect = lower value): 0.985 | normalized growth (locus YOR080W, strain dia2, stronger effect = lower value): 0.971 | normalized growth (locus YOR083W, strain WHI5, stronger effect = lower value): 0.982 | normalized growth (locus YOR106W, strain vam3, stronger effect = lower value): 0.972 | normalized growth (locus YOR231W, strain MKK1, stronger effect = lower value): 1.07 | normalized growth (locus YOR265W, strain rbl2, stronger effect = lower value): 0.976 | normalized growth (locus YOR270C, strain vph1, stronger effect = lower value): 0.962 | normalized growth (locus YOR290C, strain snf2, stronger effect = lower value): 1 | normalized growth (locus YPL051W, strain arl3, stronger effect = lower value): 0.983 | normalized growth (locus YPL078C, strain atp4, stronger effect = lower value): 0.975 | normalized growth (locus YPL106C, strain sse1, stronger effect = lower value): 0.988 | normalized growth (locus YPL240C, strain hsp82, stronger effect = lower value): 0.994 | normalized growth (locus YPL256C, strain CLN2, stronger effect = lower value): 1.03
